37 molecules from PMC5540273 (PLoS ONE, 2017) can be followed below.
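Also: KINOMEscan kinase panel screen.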

This assay has as its system TEC. The following applies: concentration: 1 μM,replicates: in singlicate; n = 1.
Regarding `CN1CCN(CCCNc2nccc(-c3c(-c4ccc(F)cc4)nn4cc(C(N)=O)ccc34)n2)CC1` [GW622475], the “%Inh” value is listed as 8%.

In the case of `C[C@@H]1CNc2c(sc3ccc4nc(-c5ccc(O)cc5)ccc4c23)C(=O)N1`, the “%Inh” value is 5%.

Regarding `CCn1c(-c2nonc2N)nc2cncc(Br)c21` [SB-738004], the “%Inh” value is recorded as 0%. For `C[C@@H]1CCN(C(=O)N2CCCC2)C[C@@H]1N(C)c1ncnc2[nH]ccc12` the value was 0%; for `CS(=O)c1ccc(-c2coc3ccc(-c4n[nH]c(=O)o4)cc23)cc1` (stereo not shown), 0%; for `CCn1c(-c2nonc2N)nc2cncc(CNC3CCNCC3)c21.Cl` [SB-747651], 2%. As for `C[C@@H](Oc1cc(-n2cnc3cc(-c4cnn(C)c4)ccc32)sc1C(N)=O)c1ccccc1Cl` [GSK580432], the “%Inh” value was 0%. For the molecule `CN1CCN(CCNc2nc3cc(Oc4ccc(NC(=O)Nc5cc(C(F)(F)F)ccc5F)cc4)ccc3[nH]2)CC1.Cl.Cl` [GW768504], the “%Inh” value is 0%. To `CCNCC(Cc1ccccc1)NC(=O)c1cc(Br)c(-c2ccnc3[nH]ccc23)s1.Cl.Cl` (stereo not shown) [GSK1383280] belongs 0%; to `CCCC(=O)Nc1n[nH]c2ncccc12` [SB-601436], 0%; to `COc1cccc(C2=C(Nc3cccc(Cl)c3)C(=O)NC2=O)c1` [SB-341556], 0%. As to `C[C@@H]1CNc2c(sc3ccc4nc(-c5ccncc5)ccc4c23)C(=O)N1`, the “%Inh” value was 0%. To `CC(=O)c1c(-c2ccncc2)[nH]c(-c2ccncc2)c1C` [GW493036] belongs 0%. As to `CCN1CCN(CCCC(=O)Nc2n[nH]c3nc(-c4ccc(O)cc4)c(Br)cc23)CC1` [SB-731579], the “%Inh” value was 0%. With `O=c1[nH]cc(-c2ccc(O)cc2)c2sc(-c3ccncc3)cc12` [GSK1033723], the “%Inh” value came out at 0%. As for `Nc1nccc(-c2ccc3c(N)n[nH]c3c2)n1` [GSK1034945], the “%Inh” value was 13%. For `COC(=O)c1cccc(NC(=O)NC2CCN(c3ccnc(NCc4ccc(F)cc4)n3)CC2)c1` [GSK1379860], the “%Inh” value is recorded as 15%. `COc1cc2nccc(Nc3ccc(Oc4ccccc4)cc3)c2cc1OC.Cl` [GI261656]: the “%Inh” value turned out to be 92.8%. On to `Cn1ccc2ncnc(Oc3ccc(NC(=O)Nc4cccc(C(F)(F)F)c4)c(Cl)c3)c21`, for which the “%Inh” value is reported as 0%.

Consider `CNC(=O)c1ccccc1Nc1nc(Nc2cccc(CS(C)(=O)=O)c2)ncc1C.O=CO` [GSK1520489], for which the “%Inh” value is 99.9%. In the case of `Cc1cccc2c(-c3ccncc3)c(-c3ccc(F)cc3)nn12.Cl` [GW461487], the “%Inh” value is 0%. For `Cc1nnc(-c2ccc3occ(-c4ccc(S(C)=O)cc4)c3n2)o1` (stereo not shown), the “%Inh” value amounted to 0%.

Consider `OCCn1cc(-c2cnc3nnn(Cc4ccc5ncccc5c4)c3n2)cn1`, for which the “%Inh” value turned out to be 0%.

For the molecule `COC(=O)c1cccc(NC(=O)NC2CCN(c3ccnc(Nc4cc(OC)c(OC)c(OC)c4)n3)C2)c1` (stereo not shown) [GSK1379767], the “%Inh” value came to 0%. For `O=C(Nc1cccc(C(F)(F)F)c1)c1cccc(Oc2ccc3nccn3n2)c1`, the “%Inh” value is 7%.

Take `Cc1cccc(-c2nc(Nc3ccncc3)c3sccc3n2)n1` [GW869641]: the “%Inh” value is reported as 0%. `COc1cc2ncn(-c3cc(OCC4CCCCC4)c(C(N)=O)s3)c2cc1OC` [GSK204559]: the “%Inh” value came to 13%. For the molecule `Cn1cc(-c2cccc3c(N)c(C(N)=O)nnc23)cn1`, the “%Inh” value was 0%.

Regarding `NC(=O)Nc1sc(-c2ccc(F)cc2)cc1C(N)=O` [GW789449], the “%Inh” value came to 1%. Regarding `c1ccc(Oc2ccc(Nc3ccnc4ccc(-c5ccccn5)cc34)cc2)cc1` [GW407034], the “%Inh” value is 78%. On to `Cn1ccc2ncnc(Oc3ccc(NC(=O)Nc4cnn(C(C)(C)C)c4)c(Cl)c3)c21`, for which the “%Inh” value came out at 0%. Turning to `Cc1ccc(Nc2ccnc(Nc3ccc4c(c3)CS(=O)(=O)C4)n2)cc1O.Cl` [GW579362], the “%Inh” value is recorded as 83%. `Cc1ccc(C(=O)Nc2ccc(Oc3ccc4nc(NC(=O)C5CC5)cn4c3)c(F)c2)c(=O)n1-c1ccccc1`: the “%Inh” value came to 55%. On to `CC(C(=O)NC1CCN(c2ccnc(Nc3ccc(F)cc3)n2)C1)c1ccc(Cl)cc1` (stereo not shown) [GSK1379713], for which the “%Inh” value was 0%. Take `COC(=O)Nc1nc2cc(Oc3ccc(NC(=O)Nc4cc(C(F)(F)F)ccc4Cl)cc3)ccc2[nH]1.Cl` [GW697465]: the “%Inh” value is reported as 15%. On to `CCOC(=O)N1CCC(n2cnc(-c3ccc(F)cc3)c2-c2ccnc(N)n2)CC1` [SB-219952], for which the “%Inh” value is listed as 0%. As to `Cn1ccc2ncnc(Oc3ccc(NC(=O)Nc4cc(C(C)(C)C)on4)c(Cl)c3)c21`, the “%Inh” value stood at 9%.
